Source: PubChem
NPC1 prom act: qHTS Assay for NPC1 Promoter Activators; AID 485313, 2010; 320,000 tested, 2.4% active; Potency, µM (highest dose often 9.22 µM), without a hit: at the highest dose activation, actives largely listed as activators; Huh7 NPC1 promoter luciferase reporter, 24 h; further: % of control where 0% means no effect; nearly all actives have a fitted effect of over 60% in size
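Cells: Huh7 expressing luciferase under the NPC1 promoter, 1500/well. Seeded 2 h, compound added, incubated 24 h at 37 °C. Luciferase reagent, 10 min ambient, then luminescence.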
SMN2 splice up: qHTS Assay for Enhancers of SMN2 Splice Variant Expression; HEK293 SMN2-luciferase splicing reporter, luminescence, 30-36 h; Potency, µM (top dose mostly 46.1 µM), without a hit: at the highest dose activity change, positive = activation, hits mostly activators; 210,000 tested, 2.8% active; AID 1458, 2008; further: % of control where 0% means no effect; nearly all actives have a fitted effect of over 55% in size
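qHTS luciferase splicing reporter: luminescence rises when SMN2 exon 7 is included in transfected HEK293 cells. Compound exposure lasted 30-36 h at 37C, with 4.5 mM final sodium butyrate as control, followed by a ONE-Glo read.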
FLuc modulator: qHTS profiling assay for firefly luciferase inhibitor/activator using purifed enzyme and Km concentrations of substrates (counterscreen for miR-21 project); purified FLuc, Km substrates, luminescence inhibition; Potency, µM (highest dose often 57.5 µM), without a hit: top-dose activity change, negative = inhibition, usual class: inhibitors; AID 588342, 2011; 360,000 tested, 6.9% active;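 further: plate controls were vehicle for no effect and reference inhibitor for full effect; nearly all actives have a fitted effect of over 55% in size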
Target sequence (P08659 whole entry, looked up): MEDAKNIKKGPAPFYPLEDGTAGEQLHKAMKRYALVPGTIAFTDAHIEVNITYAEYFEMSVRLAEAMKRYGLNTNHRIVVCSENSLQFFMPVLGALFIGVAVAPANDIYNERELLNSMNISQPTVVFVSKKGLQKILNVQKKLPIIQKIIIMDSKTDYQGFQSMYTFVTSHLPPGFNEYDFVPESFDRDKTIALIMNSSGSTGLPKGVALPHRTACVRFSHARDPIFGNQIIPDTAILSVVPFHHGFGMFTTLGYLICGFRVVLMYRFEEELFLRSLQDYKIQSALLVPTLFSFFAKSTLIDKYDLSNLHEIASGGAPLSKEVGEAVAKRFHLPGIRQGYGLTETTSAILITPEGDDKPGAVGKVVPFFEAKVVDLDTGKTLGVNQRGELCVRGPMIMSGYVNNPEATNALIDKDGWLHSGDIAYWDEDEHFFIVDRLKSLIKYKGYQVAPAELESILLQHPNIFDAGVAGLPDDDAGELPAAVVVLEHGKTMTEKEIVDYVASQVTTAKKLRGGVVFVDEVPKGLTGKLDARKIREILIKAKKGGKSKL
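Purified P. pyralis luciferase (10nM final) with 10uM D-luciferin and 10uM ATP (Km levels) in 50mM Tris acetate pH 7.5, 10mM Mg acetate, 0.01% Tween-20, 0.05% BSA; qHTS 6-point titration, ~60 µM downward; luminescence read.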
Rab9 prom act: qHTS Assay for Rab9 Promoter Activators; Huh7 Rab9 promoter-luciferase reporter, luminescence, 24 h; Potency, µM (series often up to 9.22 µM), for the others: at the top dose activation, negative = inhibition, actives largely listed as activators; 320,000 tested, 2.8% active; further: % of control where 0% means no effect; nearly all actives have a fitted effect of over 60% in size
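Huh7 reporter line, Rab9 promoter upstream of luciferase. Compound exposure 24 h at 37 °C in reduced-serum medium with 10% FBS. Read-out: luminescence.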
ELG1 genotoxic: qHTS screen for small molecules that induce genotoxicity in human embryonic kidney (HEK293T) cells expressing luciferase-tagged ELG1; Potency, µM (series often up to 46 µM), for the others: at the highest dose activity change, positive = activation, usual class: activators; AID 504466, 2011; 330,000 tested, 1.3% active; HEK293T ELG1-luciferase reporter, luminescence, 16 h; further: % of control where 0% means no effect; nearly all actives have a fitted effect of over 60% in size
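HEK293T cells expressing luciferase-tagged ELG1 were exposed to compound or DMSO vehicle for 16 hr at 37 °C and 5% CO2. Luciferase activity was then measured with ONE-Glo after 30 min at room temperature.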
* marks the source's active call; other numbers are inactive results; ? = inconclusive; nt = no result shown; [ ] = another dose, or the depositor's remark. Shown are actives, neighbours in structure and some others; about 7.4% of the full set was active somewhere. The call rests on the fitted dose curve; in most records, active means well fitted curve in the direction sought with a large enough effect; inconclusive means small, poorly fitted or top-dose-only effect, or another doubt; inactive means no such curve, though single readings can be large; an effect the other way counts as inactive or inconclusive. Potency means the concentration at half of the fitted maximal effect.

SMILES	NPC1 prom act	SMN2 splice up	FLuc modulator	Rab9 prom act	ELG1 genotoxic
CCC1CN(C(=O)N2CCC(C(=O)NCc3cccs3)CC2)c2ccccc2O1 (configuration not stated)	nt	nt	6%	nt	nt
COc1cc2c(cc1OC)C(COc1ccc(C(C)C)cc1)NCC2 (configuration not stated)	-5%	nt	0%	-44%	-7%
O=C1c2ccccc2C(=O)N1CCc1c[nH]c2ccccc12	?	nt	6.7µM*	3.5µM*	?
Cc1ccc(C(=O)NC(c2ccccc2)C(Cl)Cl)cc1 (configuration not stated)	0%	-15%	21µM*	-1%	0%
COc1ccc(C(=O)Nc2cccc(OC)c2)cc1	2µM*	2.8µM*	6.7µM*	1.3µM*	2.3µM*
CCSc1nsc(NC(=O)Nc2ccc(F)cc2F)n1	?	nt	5.4µM*	?	6%
CCOc1ccc2nc(N)sc2c1	nt	29%	nt	nt	nt
O=C(COC(=O)c1ccc[nH]c1=O)NCCc1ccc(Cl)cc1Cl	0.4µM*	nt	11µM*	0.5µM*	?
CCN(CC)S(=O)(=O)c1ccc(NC(=O)c2ccccn2)cc1	?	7%	15µM*	?	15µM*
O=C(O)c1cc(N2N=C(C(F)(F)F)/C(=C/C=C/c3ccco3)C2=O)ccc1Cl	-4%	nt	24µM*	-3%	-2%
COC(=O)CCNC(=O)c1nn(Cc2ccccc2)c(=O)c2ccccc12	-6%	nt	5%	0%	-5%
Cc1nc(C)c(-c2csc(Nc3ccc(O)cc3C)n2)s1	-2%	nt	3%	-2%	6%
CCn1cc(S(=O)(=O)c2ccc(Cl)cc2)c(=O)c2cc(F)c(N3CCOCC3)cc21	nt	nt	-1%	nt	nt
COc1ccccc1/C=C\C=N\NC(=O)CCn1nnc2ccccc21	8%	10%	-18%	-3%	-3%
O=C(Nc1nnc(-c2ccc(Br)cc2)o1)c1cccc(N2C(=O)CCC2=O)c1	1%	nt	12µM*	0%	2%
O=C(O)c1ccccc1-c1ccccc1C(=O)Nc1nc2ccccc2s1	-5%	nt	0%	-2%	4%
CN(C)c1ccc(/C=N\NC(=O)c2csnn2)cc1	0.89µM*	16µM*	3.8µM*	0.63µM*	?
CCCOc1ccc(-c2nc(OC)c3ccccc3n2)cc1	19%	-10%	13µM*	3%	5%
Cc1nc(SC(C)C(=O)NCC2CCCO2)c2cc(-c3ccccc3)sc2n1 (configuration not stated)	-2%	nt	12µM*	30%	-10%
Cn1/c(=N/N=C/c2ccc(Cl)c([N+](=O)[O-])c2)sc2ccccc21	?	14%	?	13%	0%
O=C(O)Cn1cc(/C=N/Nc2ccc([N+](=O)[O-])cn2)c2ccccc21	2%	nt	13µM*	-3%	0%
COc1ccccc1NS(=O)(=O)c1cc(NC(=O)Cc2n[nH]c(=O)c3ccccc23)ccc1Cl	nt	nt	nt	nt	-9%
Cc1ccc(NC(=O)C(C)Sc2nc(=O)cc(N)n2-c2cccc(C)c2)cc1 (configuration not stated)	nt	-12%	-10%	nt	nt
COc1ccc(S(=O)(=O)N/N=C(/C)c2ccncc2)cc1	-2%	nt	6%	5%	-1%
COc1cc(CC(=O)OCC(=O)c2ccc(F)cc2)cc(OC)c1OC	nt	nt	nt	nt	3%
SMILES	NPC1 prom act	SMN2 splice up	FLuc modulator	Rab9 prom act	ELG1 genotoxic
O=C(Nc1ccccc1)N1CCC(c2ccccc2)C1 (configuration not stated)	1.6µM*	18µM*	12µM*	1.8µM*	?
CCOc1ccc2nc(SCC(=O)Nc3ccc4[nH]c(=O)[nH]c4c3)[nH]c2c1	7%	nt	13µM*	1%	0%
CCC(C(=O)Nc1ccccc1C(=O)OC)n1nc(C)c2c(C)n(-c3ccc(C)cc3)nc2c1=O (configuration not stated)	nt	nt	-17%	nt	nt
Cc1ccc(-c2ccnc(-c3ccc(O)cc3)n2)cc1	8%	19%	21µM*	22%	?
COc1ccc(Cn2c(C(C)C)nc3sc4ccccc4c(=O)c3c2=O)cc1	-3%	nt	5%	-9%	-5%
COc1cc(OC)c(NC(=O)Nc2nnc(N(C)C3CCCCC3)s2)cc1Cl	nt	nt	2%	nt	nt
COc1ccc(CCNC(=O)C2CCC(CNS(=O)(=O)c3ccc(C)cc3)CC2)cc1OC (configuration not stated)	nt	nt	2%	nt	nt
CCN(CC)C(=O)c1sc2c(c1C)c(=O)n(CCc1ccccc1)c(=O)n2Cc1ccc(C)cc1	nt	nt	-2%	nt	nt
O=c1[nH]cc(S(=O)(=O)NCc2ccccc2)c(=O)[nH]1	0%	nt	1%	-1%	0%[9.26 µM]
O=C(Nc1nccs1)c1ccccn1	?	?	?	3.2µM*	?
COc1ccc(C(=O)COC(=O)CNC(=O)C2CCCCC2)c(OC)c1	7%	-19%	?	-1%	4%
Cc1cc2nc(-c3ccc(SCc4ccccn4)nc3)[nH]c2cc1C	?	-19%	5.4µM*	2.5µM*	-9%
O=C(N/N=C/c1ccc(Cl)cc1Cl)c1n[nH]c2c1CCCC2	0%	14µM*	?	14%	?
CSCCC(=O)NC1CCCN(CCc2ccccc2)C1 (configuration not stated)	-2%	nt	1%	-1%	0%
CCOc1ccc(C(=O)CCC(=O)Nc2cccc(S(=O)(=O)N3CCCCC3)c2)cc1	-1%	nt	-13%	-8%	-1%
CS(=O)(=O)N1CCC(Oc2ccccc2C(=O)N2CCC[C@H]2CO)CC1	-1%	nt	-11%	0%	14%
Cc1ccc(-c2noc(-c3ccccc3C(=O)N3CCCC3)n2)cc1	10%	-8%	24µM*	5%	?
CCCC(=O)Nc1cc2nn(-c3ccc(OC)cc3)nc2cc1C	nt	22%	?	nt	nt
CCc1c(C)nc2[nH]nc(-c3ccccc3)n2c1=O	14%	nt	21µM*	9%	?
O=C(c1ccc(-c2nnc(-c3ccccc3)o2)cc1)N1CCCCCC1	1.4µM*	nt	4.8µM*	0.56µM*	?
C/C=C\C=C/C(=O)Nc1cccc(C2=NOC3(C2)C[C@@H](C(N)=O)N(C(=O)c2ccc(Cl)cc2)C3)c1 (some centres not stated)	3%	nt	15µM*	9%	3%
O=c1c2ccccc2sn1-c1nccs1	1%	6%	8.5µM*	-1%	-3%
COc1cccc(/C=N/c2oc(-c3ccccc3)cc2C#N)c1O	-2%	-10%	?	15%	-5%
Cc1ccc(C2CCN(C(=O)Nc3ccc(Cl)c(Cl)c3)C2)cc1 (configuration not stated)	nt	nt	4.8µM*	nt	nt
CCCOc1ccc(-c2nnc(-c3ccco3)o2)cc1	0.5µM*	?	0.76µM*	0.45µM*	?
CC(=Nc1ccccc1O)c1sc2ccccc2c1O	6%	nt	9.5µM*	?	?
N#Cc1cccc(-c2csc(N3CCC(C(N)=O)CC3)n2)c1	nt	nt	-17%	nt	nt
